Reference: article PMC4336329 (PLoS ONE, 2015)
About 14,000 (4.5%) of roughly 310,000 compounds showed an effect of 50% or more. The effect is printed as a negative number. The entries come from a sample that favours strong results as a whole.

Target: human ether-à-go-go-related gene (hERG) potassium channel (human, UniProt Q12809)
Test: primary screen, population patch clamp on CHO cells stably expressing hERG; higher = less effect of the substance
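Further: peak tail current of the secondary pulse compared with the same well before compound.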

human ether-à-go-go-related gene (hERG) potassium channel, sequence (Q12809 whole entry, looked up): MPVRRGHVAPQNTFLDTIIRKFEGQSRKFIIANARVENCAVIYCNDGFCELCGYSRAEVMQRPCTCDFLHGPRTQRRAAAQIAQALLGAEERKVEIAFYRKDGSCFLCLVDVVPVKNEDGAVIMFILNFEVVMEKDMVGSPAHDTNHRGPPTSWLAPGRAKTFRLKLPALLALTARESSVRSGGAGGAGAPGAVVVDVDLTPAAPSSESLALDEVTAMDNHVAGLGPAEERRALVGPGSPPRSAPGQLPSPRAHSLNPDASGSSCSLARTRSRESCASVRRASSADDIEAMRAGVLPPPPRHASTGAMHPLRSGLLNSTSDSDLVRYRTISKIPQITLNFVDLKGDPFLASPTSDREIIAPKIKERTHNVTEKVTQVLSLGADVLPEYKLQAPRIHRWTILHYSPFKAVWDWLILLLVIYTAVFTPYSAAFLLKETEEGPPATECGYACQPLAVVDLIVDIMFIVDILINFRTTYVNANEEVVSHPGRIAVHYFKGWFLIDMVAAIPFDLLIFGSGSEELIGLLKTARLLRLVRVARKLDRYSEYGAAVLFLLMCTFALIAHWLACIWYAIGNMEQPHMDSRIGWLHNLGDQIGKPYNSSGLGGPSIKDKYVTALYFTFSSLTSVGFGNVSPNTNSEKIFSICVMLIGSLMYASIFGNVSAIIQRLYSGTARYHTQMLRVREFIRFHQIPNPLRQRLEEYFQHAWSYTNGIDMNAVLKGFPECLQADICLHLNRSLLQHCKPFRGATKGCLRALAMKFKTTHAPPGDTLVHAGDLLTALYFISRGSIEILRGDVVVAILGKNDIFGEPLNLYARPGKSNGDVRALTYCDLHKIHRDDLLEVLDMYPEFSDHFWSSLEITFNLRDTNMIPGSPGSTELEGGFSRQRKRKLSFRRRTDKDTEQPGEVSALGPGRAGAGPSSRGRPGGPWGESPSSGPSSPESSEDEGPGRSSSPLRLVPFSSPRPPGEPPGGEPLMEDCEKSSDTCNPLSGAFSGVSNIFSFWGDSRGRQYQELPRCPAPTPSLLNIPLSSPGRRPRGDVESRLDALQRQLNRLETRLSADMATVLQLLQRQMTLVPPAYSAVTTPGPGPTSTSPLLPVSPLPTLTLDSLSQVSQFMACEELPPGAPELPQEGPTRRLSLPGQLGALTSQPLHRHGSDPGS

SMILES | hERG current change (%, negative = inhibition) at 10uM
Cc1ccccc1Cn1cc(S(=O)(=O)CC(=O)N2CCCCC2)c2ccccc21 | 7.27%
CCn1cc(C(=O)N2CCN(c3ccc(F)cc3)CC2)c2cc(OC)c(OC)cc2c1=O | -69.5%
O=C(NCCCNC(=O)c1cnccn1)c1ccc(Cl)c(Cl)c1 | -15.6%
Cc1c(OC(C)C(=O)NCC(O)c2ccccc2)ccc2c3c(c(=O)oc12)CCC3 (stereo not drawn) | -13.3%
CSc1nc(-c2ccccc2)nn1S(=O)(=O)c1ccccc1 | 7%
Cc1ccc(C)c(S(=O)(=O)N2CCCOC2CNC(=O)C(=O)NCc2ccco2)c1 (stereo not drawn) | 11.6%
CN(C)CCCN(C(=O)c1ccc([N+](=O)[O-])s1)c1nc2cc3c(cc2s1)OCCO3.Cl | -71.3%
O=C(CCSc1ccccc1)N1CCCC1 | 10.9%
COc1ccc2c(C)nc(Nc3nc(C)cc(C)n3)nc2c1 | 5.64%
N=c1c(C(=O)NCc2ccc(F)cc2)cc2c(=O)n3ccccc3nc2n1CC1CCCO1 (stereo not drawn) | -77.4%
O=C(C1CCN(Cc2ccc(Cl)cc2)CC1)N1CCN(Cc2ccc3c(c2)OCO3)CC1 | -66.6%
O=C(Cn1cncn1)NCc1cccc(OC(F)F)c1 | 7.23%
CC(C)(C)c1cc(Cl)ccc1OCCOCCN1CCCC1.O=C(O)C(=O)O | -45.8%
CCOC(=O)c1oc2ccc(OC)cc2c1NC(=O)CN1CCN(C)CC1.Cl | -5.54%
CCc1ccc(S(=O)(=O)Nc2c(NC3CCCCC3)c3ccccc3oc2=O)cc1 | -3.7%
CC(C)NC(=O)C1CCN(C(=O)c2cc3sccc3n2Cc2ccc(F)cc2)CC1 | -3.2%
CC(C)=CCN1CCN(Cc2nc(-c3ccccc3)cs2)CC1CCO (stereo not drawn) | -60.4%
Cc1nc(-c2ccc(S(=O)(=O)N3CCOCC3)cc2)cs1 | 12.8%
COC(=O)C1=C(C)N(CCc2ccccc2)C(=O)/C1=C\c1ccco1 | -4.19%
COc1cc2cnc(-c3ccccc3)c(-c3cc(OC)c(OC)c(OC)c3)c2cc1OC | -0.323%
Cn1c(CNc2nc3ccccc3n2C)nc2ccccc21 | -15.2%

SMILES | hERG current change (%, negative = inhibition) at 10uM
CCN(CC)CCN(C(=O)c1ccc(Br)s1)c1nc2cc3c(cc2s1)OCCO3.Cl | -1.19%
Cc1nnsc1C(=O)NNS(=O)(=O)c1ccccc1 | 8.81%
COc1ccc(C(=O)Nc2ccc(S(=O)(=O)N3CCCCC3)cc2)cc1OC | -9.83%
Cc1ccc(C(=O)N/C(=C/c2cccnc2)C(=O)O)cc1 | 8.41%
O=C(CSCc1cccc(CSCC(=O)Nc2ccccc2)n1)Nc1ccccc1 | -67%
CCOC(=O)CCCCC(=O)c1[nH]c(=O)[nH]c1CN1CCOCC1 | 20%
O=C(c1ccco1)N1CCN(C(=O)c2oc(=O)c3ccccc3c2-c2ccccc2)CC1 | -50.7%
OCC1(Cc2ccc(F)cc2)CCCN(CCCC(F)(F)F)C1 (stereo not drawn) | -22.3%
N=c1c(C(=O)NC2CCCC2)cc2c(=O)n3ccccc3nc2n1Cc1ccccc1 | -78.6%
FC(F)Sc1ccc(-n2c(-c3ccc(Cl)cc3)c[n+]3c2CCC3)cc1.[Br-] | -92.6%
CCOc1ccccc1CN1CCCC(C(=O)Nc2cccc(-n3cccn3)c2)C1 (stereo not drawn) | -69.5%
CN1C(=O)Cc2cc(S(=O)(=O)N3CCN(c4cccc(Cl)c4)CC3)ccc21 | 15.3%
COc1ccccc1OCCC(=O)OCC(=O)c1c(N)n(C)c(=O)n(C)c1=O | -10.3%
CCOc1nc(Nc2ccc([N+](=O)[O-])cc2)nc(NC(C)(C)C)n1 | 12.2%
Cc1cc(C)n(-c2nc(NCCN(C)C)c3c4c(sc3n2)COC(C)(C)C4)n1 | -32.7%
O=C(NC1CCN(Cc2ccccc2)CC1)C1CCN(c2nnc(-n3cccc3)s2)CC1 | -59%
CCCn1cc(CN2CCCC(C(=O)c3ccc4c(c3)OCO4)C2)c(C)n1 (stereo not drawn) | -55.4%
COc1ccc(/C(C)=N/NC(=O)CNC(=O)c2ccncc2)c(OC)c1 | 3.47%
CCn1cc(CN2CCC(n3nccc3NC(=O)CCc3ccccc3)CC2)cn1 | 2.28%
Cc1cc(Cl)ccc1OCC(=O)NCc1ccncc1 | -8.3%
Cc1nc2cc(C(=O)O)ccc2n1C1CCCCC1 | 7.52%

SMILES | hERG current change (%, negative = inhibition) at 10uM
CC(=O)Nc1scc(-c2ccccc2)[n+]1-c1ccc(C)cc1.[Br-] | 1.06%
Cn1c(SCc2nc(-c3ccccc3)no2)nnc1-c1ccco1 | -18.4%
CCOC(=O)N1CCC(Nc2c(-c3ccccc3)c(=O)c2=O)CC1 | -23.2%
CCOC(=O)N1CCN(C(=O)/C(=C/c2ccc(F)cc2)NC(=O)c2ccccc2)CC1 | -48.5%
OC1CCC(Nc2ncnc3sccc23)CC1 (stereo not drawn) | 13.2%
CN1CCN(c2ccc([N+](=O)[O-])c(NCC3CCCO3)c2)CC1.Cl (stereo not drawn) | -41.4%
Cc1ccc(C(NC(=O)c2ccccc2S(C)(=O)=O)c2ccccc2)cc1 (stereo not drawn) | -30.3%
CN(C)S(=O)(=O)c1ccc(C(=O)OCC(=O)Nc2cccnc2Cl)cc1 | 1.64%
Cc1cc(C)c(NC(=O)CSc2nnc(-c3ccncc3)n2Cc2ccco2)c(C)c1 | -31.6%
Cc1cccc(C)c1Nc1c(-c2ccc(N3CCOCC3)cc2)nc2ncccn12 | -19%
O=C(Nc1ccccc1)C1CC(=O)N(Cc2ccccc2)C1 (stereo not drawn) | 2.14%
Cc1ccc2nc(N3C(=O)C(O)=C(C(=O)c4ccco4)C3c3ccc(C)o3)sc2c1.O=C(O)C(=O)O (stereo not drawn) | 1.65%
C=CCn1c(SCC(=O)Nc2ccc(F)cc2F)nnc1-c1cnccn1 | -58.8%
Cc1ccc(S(=O)(=O)N2CCCCC2)cc1NC(=O)Cn1ccsc1=N.Cl | -33.7%
Cc1ccc(C(C)C)c(OCC(O)CNC2CCCC2)c1.Cl (stereo not drawn) | -51.9%
CCCc1cc(=O)oc2cc(C)cc(OC(C)C(=O)NCc3ccncc3)c12 (stereo not drawn) | -69.5%
CC(=O)Nc1ccc(NC(=O)CC(C)n2ccnc2)cc1 (stereo not drawn) | 7.66%
Cc1ccc2c(c1)N(CCC(=O)NCCCN1CCCC1)C(=O)C(C)O2 (stereo not drawn) | 22.4%
CCOC(=O)N1CCN(c2nc(-c3cccc(OC)c3)cc(C(F)(F)F)n2)CC1 | 6.67%
CC(C)Oc1ccc(CNC(=O)Oc2ccccc2)cc1 | 8.19%
FC(F)(F)c1nnc2ccc(Sc3ccccn3)nn12 | 17.1%

SMILES | hERG current change (%, negative = inhibition) at 10uM
CC(C)=CCN1CCN(Cc2nc(C(C)C)cs2)CC1CCO (stereo not drawn) | -12.9%
CC(=O)c1ccc(NC(=O)CSc2ccc3nnc(-c4cccnc4)n3n2)cc1 | -28.8%
CCOc1ccc2nc(Cl)c(C3CC(c4ccco4)=NN3S(C)(=O)=O)cc2c1 (stereo not drawn) | -41.1%
C[C@H](NC(=O)c1[nH]cnc1C(=O)Nc1ccc(CNC(=O)OC(C)(C)C)cc1)C(=O)OC(C)(C)C | 17.2%
CC(O)CNc1nc2ccccc2n1CC(=O)N1CCN(Cc2ccccc2)CC1 (stereo not drawn) | -22.6%
CC(O)c1nc2cc([N+](=O)[O-])ccc2n1Cc1ccccc1 (stereo not drawn) | 1.79%
Cc1cc(OCc2cc(C(=O)N(C)C3CCOC3)no2)cc(C)c1Cl (stereo not drawn) | -73.6%
CC(=O)Nc1ccc(S(=O)(=O)N2CCSC2C(=O)O)cc1 (stereo not drawn) | 0.312%
CCCN(CC(=O)Nc1ccccc1OC)C(=O)c1cccc(S(=O)(=O)Nc2ccc(OC)cc2)c1 | -11.4%
N#Cc1ccccc1N1CCN(C(=O)c2ccc(NC(=O)c3ccc(Br)o3)cc2)CC1 | -18.9%
COc1cccc(C(=O)Nc2ccccc2C(=O)NC2CC2)c1 | 0.677%
NC(=O)CC(NC(=O)Cc1ccc(Cl)cc1)c1ccc(NC2CC3CCC2C3)c([N+](=O)[O-])c1 (stereo not drawn) | -3.01%
COC(=O)c1ccccc1NC(=O)CN1CCCCC1 | 9.99%
CCN(CC)c1cccc(OCC(=O)N(C)CCC#N)c1 | 18.9%
CCCCCOC(=O)C1=C(C)Nc2nnnn2C1c1ccc(OC)c(OC)c1OC (stereo not drawn) | -41.4%
Cc1cc(C)c(Cn2ncn(-c3ccc(Br)cc3)c2=O)c(C)c1 | 19.4%
O=C(/C=C/c1cccc([N+](=O)[O-])c1)N1CCN(Cc2ccccc2)CC1 | -47.5%
Cc1ccc(-c2cn(S(=O)(=O)c3cccc([N+](=O)[O-])c3)nc2N)cc1 | 15.3%
